High-throughput results (PubChem BioAssay)
Giardia kill: kills Giardia lamblia; Giardia lamblia trophozoite viability; activity change, % at 7.66 µM, hits read low; 340,000 tested, 0.15% active; in the data active = activity change below about -80%; inconclusive = between about -30% and that limit;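 also: parasites exposed to compound for two days anaerobically before the ATP read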
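Giardia lamblia trophozoites (100 cells/well) were incubated with compounds for 48 h at 37 deg C under anaerobic conditions. Viability was read as ATP content by one-step luminescence after 15-30 min at room temperature.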
VP16 counter: inhibits Gal4-VP16 luciferase reporter, ROR gamma counter-screen | Drosophila S2 Gal4-VP16 UAS-luciferase, luminescence, 20 h | Potency, µM (highest dose often 53.6 µM), hits mostly inhibitors | 310,000 tested, 3.5% active | AID 2546;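 also: Gal4-VP16 expression switched on by copper sulfate through the metallothionein promoter; nearly all actives have a fitted effect of over 50% in size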
Chronic BCR inh: blocks chronic active B-cell receptor signaling; ABC-DLBCL IkBa-CBG/CBR reporter, luminescence ratio, 4 h; Potency, µM (series often up to 46.1 µM), actives largely listed as inhibitors; 340,000 tested, 0.05% active; AID 493014; active = well fitted inhibition curve with a large enough effect in the signal ratio, with a control signal flat, not every such curve was filed as active; inconclusive = small, poorly fitted or top-dose-only effect, or effect the other way, or a change in a side signal; the % refers to the signal ratio
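Compounds up to 46 uM were incubated four hours with TMD8 cells whose green CBG68 luciferase is fused to IkappaBalpha; red CBR luminescence normalised the signal, and concentration-effect curves were fitted to fusion, red and ratio data.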
MCF10A rereplic: induces DNA re-replication in MCF 10a normal breast cells; MCF 10A DNA re-replication, Hoechst nuclear intensity, 48 h; Potency, µM (highest dose often 46.1 µM), most hits filed as activators; 350,000 tested, 2.9% active; also: nearly all actives have a fitted effect of over 50% in size
RORgamma inh: inhibitors of mouse ROR gamma transcriptional activity; 310,000 tested, 5.4% active; Drosophila S2 Gal4-RORgamma UAS-luciferase reporter, 20 h; AID 2551; Potency, µM (highest dose often 53.6 µM), hits mostly inhibitors; also: nearly all actives have a fitted effect of over 60% in size
Target sequence (P51450 whole entry, looked up, the tested form may be a part): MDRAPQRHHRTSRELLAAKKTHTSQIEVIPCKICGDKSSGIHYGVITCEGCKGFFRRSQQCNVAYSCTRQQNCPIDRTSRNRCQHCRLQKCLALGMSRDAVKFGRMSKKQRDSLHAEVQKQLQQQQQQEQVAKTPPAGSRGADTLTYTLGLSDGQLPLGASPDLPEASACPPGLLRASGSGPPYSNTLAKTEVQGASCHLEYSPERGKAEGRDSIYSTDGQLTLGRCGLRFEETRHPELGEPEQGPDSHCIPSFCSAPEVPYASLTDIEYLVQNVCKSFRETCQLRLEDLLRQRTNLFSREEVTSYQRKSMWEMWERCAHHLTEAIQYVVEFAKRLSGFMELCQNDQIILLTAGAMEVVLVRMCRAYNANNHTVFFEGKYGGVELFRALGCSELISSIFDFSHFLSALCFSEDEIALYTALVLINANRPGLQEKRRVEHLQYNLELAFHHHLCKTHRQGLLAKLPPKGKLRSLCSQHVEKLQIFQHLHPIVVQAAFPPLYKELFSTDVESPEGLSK
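Compounds are pin-transferred onto Drosophila Schneider cells expressing a copper-inducible Gal4–ROR gamma transactivation domain fusion. After 1 hr, copper sulfate is added to 700 uM final; luciferase is read 20 hr later.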
SW480 rereplic: induces DNA re-replication in SW480 colon adenocarcinoma cells. SW480 DNA re-replication, Hoechst DNA content imaging, 48 h. Potency, µM (titrated, usually from 46.1 µM), actives largely listed as activators. 340,000 tested, 1.8% active. AID 624297; also: nearly all actives have a fitted effect of over 55% in size
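Hoechst fluorescence of nuclei (405 nm excitation, 500-530 nm emission) measured by plate-scanning imager after 48 hr compound exposure at 37 C; re-replication scored as increased number of nuclei with elevated intensity.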
Each line names hits and unclear results; the compound was inactive in the other large screens. A selection: hits, their analogues and other compounds. The true share with any hit is near 8.3%. Unless noted, calls follow the shape of the dose curve; as a rule, active = well fitted curve in the direction sought with a large enough effect; inconclusive = small, poorly fitted or top-dose-only effect, or another doubt; inactive = no such curve, though single readings can be large; an effect the other way counts as inactive or inconclusive.

CC[C@@]1(C(=O)OC)N[C@H](CN(C)S(=O)(=O)c2ccc(-c3ccccc3)cc2)[C@@H]2C(=O)N(C)C(=O)[C@@H]21	none (no result: VP16 counter, RORgamma inh)
CC1CCN(S(=O)(=O)c2ccc(NC(=O)c3ccncc3)cc2)CC1	VP16 counter inconclusive, Chronic BCR inh inconclusive, MCF10A rereplic inconclusive
Cc1cc(N/N=C/c2cccc(Cl)c2)nc(-n2nc(C)cc2C)n1	VP16 counter 1.3µM, MCF10A rereplic inconclusive, RORgamma inh 0.071µM, SW480 rereplic inconclusive
COc1ccc(-n2c(=O)[nH]c3cc(C(=O)NCCc4ccc(Cl)cc4)ccc3c2=O)cc1OC	MCF10A rereplic 15µM, RORgamma inh inconclusive, SW480 rereplic inconclusive
Cc1ccc(NC(=S)NCc2cccs2)c(C)c1	VP16 counter 5.62µM, RORgamma inh 2.24µM
CCOC(=O)N1CCC(=NNC(=O)c2cc3ccccc3cc2O)CC1	VP16 counter inconclusive, RORgamma inh 13µM
O=C1CC(N2CCN(c3ncccn3)CC2)C(=O)N1CCc1ccccc1 (centres undefined)	SW480 rereplic inconclusive
N#CCCN1CCN(C2=NC(=O)/C(=C\c3cccs3)S2)CC1	none
CN(C(N)=S)c1ccccc1	none
O=C(CO)N/N=C/c1c2ccccc2cc2ccccc12	none
Cc1ccc(S(=O)(=O)c2cc3c(=O)n4ccccc4nc3n(CCCN3CCOCC3)c2=N)cc1C	MCF10A rereplic 23µM, SW480 rereplic 23µM
CCOC(=O)C(=Cc1ccc(OCc2ccc([N+](=O)[O-])cc2)c(OC)c1)C(=O)OCC	VP16 counter inconclusive, MCF10A rereplic 5.8µM, RORgamma inh 14µM, SW480 rereplic 4.6µM
COc1cccc(CN(C)CC(=O)NC(=O)NCc2ccco2)c1	Chronic BCR inh inconclusive
Cc1csc(NC(=O)c2cc3ccccc3o2)n1	Giardia kill inconclusive, Chronic BCR inh inconclusive (no result: VP16 counter, RORgamma inh)
CCOC(=O)c1sc(NC(=O)CNCc2ccccn2)c(C(=O)OCC)c1C	VP16 counter inconclusive, MCF10A rereplic inconclusive, RORgamma inh 7.9µM
CC(C)n1c(=S)[nH]c2ccccc2c1=O	VP16 counter 3.98µM, Chronic BCR inh inconclusive, RORgamma inh inconclusive, SW480 rereplic inconclusive
CCS(=O)(=O)c1ncc(Cl)c(C(=O)Nc2ccccc2OC)n1	VP16 counter 1.41µM, MCF10A rereplic 2.31µM, RORgamma inh inconclusive, SW480 rereplic 2.91µM
C#CCn1cc(/C=N/NC(=O)COc2cccc3cccnc23)c2ccccc21	Chronic BCR inh inconclusive, MCF10A rereplic inconclusive
CCOC(=O)c1ccc(NC(=O)CSc2nnc(CCc3ccc(C)o3)n2-c2ccccc2)cc1	VP16 counter 14µM, RORgamma inh inconclusive
Cc1cccc(C2CC3(CC(C)(C)NC(=S)N3)Oc3cc(O)ccc32)c1 (centres undefined)	Chronic BCR inh inconclusive, RORgamma inh 10µM
CCNC(=S)N/N=C/c1ccco1	VP16 counter 3.2µM, RORgamma inh 2.2µM
O=C(NNS(=O)(=O)c1ccc2ccccc2c1)NC1CCCCC1	none
Cc1ccc(CNC(=O)/C=C/c2ccc(S(=O)(=O)N3CCOCC3)cc2)cc1	MCF10A rereplic inconclusive, RORgamma inh inconclusive, SW480 rereplic 0.82µM
O=C(CCS(=O)(=O)c1ccccc1)Nc1ncc([N+](=O)[O-])s1	Giardia kill -80.7, VP16 counter inconclusive, Chronic BCR inh inconclusive, MCF10A rereplic 4.61µM, RORgamma inh inconclusive, SW480 rereplic 7.31µM
CCCCNC(=S)Nc1ccc(C(F)(F)F)cc1	VP16 counter 12.6µM, MCF10A rereplic inconclusive, RORgamma inh 4.47µM
CC(C)N1C(=O)S/C(=C\c2ccc(-c3ccc(Cl)c(C(=O)O)c3)o2)C1=O	VP16 counter 2.51µM, Chronic BCR inh inconclusive, MCF10A rereplic inconclusive, RORgamma inh inconclusive
C/C(CCC12CC3CC(CC(C3)C1)C2)=N\NC(N)=S	VP16 counter 4.5µM, Chronic BCR inh inconclusive, MCF10A rereplic inconclusive, RORgamma inh 1.3µM, SW480 rereplic 3.3µM
CCC(C)(C)NC(=O)CN(Cc1ccc2c(c1)OCO2)C(=O)CCC(=O)Nc1cc(C)ccn1	none
Oc1ccc(C(=S)N2CCN(Cc3ccccc3)CC2)cc1	none
CCN(CC)c1ccc(C(=O)NNC(=O)CN2C(=O)NC(C)(c3ccccc3)C2=O)cc1 (centres undefined)	none (no result: VP16 counter, RORgamma inh)
CC1CCc2nc(-c3cc4c(ccc5ccccc54)oc3=O)sc2C1 (centres undefined)	none (no result: VP16 counter, Chronic BCR inh, MCF10A rereplic, RORgamma inh, SW480 rereplic)
CC1Cc2ccccc2N1C(=O)Cn1cnc2c1c(=O)n(C)c(=O)n2C (centres undefined)	none
